# In PubChem BioAssay (NCATS):
# Inconclusive results are not listed. Unmarked numbers belong to inactive results. Active and inactive are the calls of the source. Calls follow the shape of the dose curve; as a rule, active = well fitted curve in the direction sought with a large enough effect; inconclusive = small, poorly fitted or top-dose-only effect, or another doubt; inactive = no such curve, though single readings can be large; an effect the other way counts as inactive or inconclusive.
# Test: Primary qHTS for inhibitors of nuclear receptor binding SET domain protein 2 (NSD2) in an isogenic RCH-ACV NSD2 p.E1099K mutant (9B) (AID 1645876)
# Details: RCH-ACV NSD2 E1099K (9B) viability, CellTiter-Glo, 72 h; series mostly up to 44.9 µM; activity change, negative = viability loss: at the top concentration
# % is scaled to controls: 0 for no effect and ±100 for the full control effect; potency is read from the fitted curve at half-maximal effect.
# Also: nearly all actives have a fitted effect of over 70% in size.
SMILES,"activity change, negative = viability loss",Potency
COc1cc2c(cc1O)C1(Cc3ccc4c(c3C1O)OCO4)[N+](C)([O-])CC2 (stereo not given),-4.7%,–
Cc1cc(CS(=O)(=O)c2ccccc2)cc(OCc2ccc(CN3CCCC3CO)cc2)c1 (stereo not given),–,14.5 µM (active)
C=C(C)[C@@H]1CC[C@]2(C(=O)O)CC[C@]3(C(=O)O)[C@H](CCC4[C@@]5(C)CCC(=O)C(C)(C)C5CC[C@]43C)C12 (stereo not given in full),–,11.2 µM (active)
C/C=C(\C)C(=O)O[C@H]1C[C@](C)(O)[C@H]2CC=C(C)[C@H]2[C@@H]2OC(=O)[C@H](C)[C@H]21,-33.9%,–
CN1CCN(c2ccc(Nc3cc(-c4cccc(-n5ccc6cc(C7CC7)cc(F)c6c5=O)c4CO)cn(C)c3=O)nc2)CC1,–,20.6 µM (active)
CC(C)c1ccc(NC(=O)Cn2cnc3c2c(=O)n(C)c(=O)n3C)cc1,-27.7%,–
CC1(C=O)CCCC2(C)C1CCC13CC(CO)C(CCC12)C3 (stereo not given),-15.1%,–
Cc1ccc(OC[C@H](O)[C@H](C)NC(C)C)c2c1CCC2,-20.2%,–
CCOc1ccc(Cc2nc(-c3c(C)nc4ccccn34)cs2)cc1,–,0.183 µM (active)
COC1C(OC(=O)/C=C/C=C/C=C/C=C/C(=O)O)CCC2(CO2)C1C1(C)OC1CC=C(C)C (stereo not given),-31.7% [at 17.3 µM],–
O=C1COC2(CCN(S(=O)(=O)c3ccc(-c4ccc5cccnc5c4)cc3)CC2)CN1C1CC1,-25%,–

# Test: Primary qHTS for inhibitors of nuclear receptor binding SET domain protein 2 (NSD2) in an RCH-ACV wild type WT cells (2C) (AID 1645877)
# Details: RCH-ACV (leukaemia line) NSD2 WT (2C) viability, CellTiter-Glo, 72 h; series mostly up to 44.9 µM; activity change, negative = cell killing: at the top concentration
SMILES,Potency,"activity change, negative = cell killing [%]"
NCC(CNc1nc(Nc2cccc(NC(=O)N3CCCC3)c2)ncc1I)C(=O)c1cccs1 (stereo not given),2.58 µM (active),–
CN(C)CCCn1cc(C2=C(c3c[nH]c4ccccc34)C(=O)NC2=O)c2ccccc21,3.25 µM (active),–
C/C(=N\N=C(N)N)c1cc(NC(=O)CCCCCCCCC(=O)Nc2cc(/C(C)=N/N=C(N)N)cc(/C(C)=N/N=C(N)N)c2)cc(/C(C)=N/N=C(N)N)c1,11.5 µM (active),–
CCCC1(CCC)CCC2(CCN(CCCN(CC)CC)C2)CC1,2.09 µM (active),–
O=C([C@@H]1CCCN(c2ccc3[nH]c(C4(n5cc(Cl)cn5)CC4)nc3n2)C1)N1CCCC1,–,-47.7
O=c1nc(-c2ccccn2)sc2ccccc12,1.63 µM (active),–
COc1cccc(-c2cn(-c3ccc(CCN4CCC(O)CC4)cc3)c3ncnc(N)c23)c1,1.83 µM (active),–
COc1cc(CCc2ccc(OCC=C(C)C)cc2)cc(OC)c1OC,–,-25.9
CCOc1ccc(Cc2nc(-c3c(C)nc4ccccn34)cs2)cc1,0.183 µM (active),–
